LDHA block – inhibitors of human lactate dehydrogenase A; P00338; activity change, % (values are at about 110 or 230 µM); hit rate 0.15% among 480,000; purified LDHA, NADH/diaphorase-resazurin fluorescence; stronger effect = lower value; AID 1347041; in the data active means activity change below about -30%; inconclusive means mostly about -25% to -30%;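 further: plate controls were DMSO wells for no effect and wells without enzyme for full effect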
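Enzyme activity of human lactate dehydrogenase 5 (2 nM; 0.06 mM NADH, 0.2 mM pyruvate, 5 min, RT) is measured via a resazurin/diaphorase fluorescence readout of residual NADH.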
DT40 TDP1 no CPT – qHTS for Inhibitors of human tyrosyl-DNA phosphodiesterase 1 (TDP1): qHTS in cells in absence of CPT. Potency, µM (highest dose often 46.2 µM), for inactives: top-dose activity change, negative = growth inhibition, most hits filed as inhibitors. AID 686978, 2013. DT40 Tdp1-/- hTDP1 cells, no CPT, ATP luminescence, 48 h. hit rate 15% among 420,000; further: potency means the concentration at half of the fitted maximal effect; nearly all actives have a fitted effect of over 55% in size
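Chicken DT40 Tdp1-/- cells complemented with human TDP1, screened without camptothecin (DMSO vehicle only), 400 cells/well. Compounds pin-transferred, cells incubated at 37 °C for at least 48 hr. Growth read as ATP-dependent luminescence (CellTiter-Glo, 30 min at RT).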
RORgamma inh – ROR gamma (mouse) transcription inhibition. P51450. Drosophila S2 Gal4-RORgamma UAS-luciferase reporter, 20 h. Potency, µM (series often up to 53.6 µM), for inactives: at the highest dose activity change, negative = inhibition, usual class: inhibitors. hit rate 5.4% among 310,000. AID 2551; further: potency means the concentration at half of the fitted maximal effect; nearly all actives have a fitted effect of over 60% in size
Target sequence (P51450 whole entry, looked up, the tested form may be a part): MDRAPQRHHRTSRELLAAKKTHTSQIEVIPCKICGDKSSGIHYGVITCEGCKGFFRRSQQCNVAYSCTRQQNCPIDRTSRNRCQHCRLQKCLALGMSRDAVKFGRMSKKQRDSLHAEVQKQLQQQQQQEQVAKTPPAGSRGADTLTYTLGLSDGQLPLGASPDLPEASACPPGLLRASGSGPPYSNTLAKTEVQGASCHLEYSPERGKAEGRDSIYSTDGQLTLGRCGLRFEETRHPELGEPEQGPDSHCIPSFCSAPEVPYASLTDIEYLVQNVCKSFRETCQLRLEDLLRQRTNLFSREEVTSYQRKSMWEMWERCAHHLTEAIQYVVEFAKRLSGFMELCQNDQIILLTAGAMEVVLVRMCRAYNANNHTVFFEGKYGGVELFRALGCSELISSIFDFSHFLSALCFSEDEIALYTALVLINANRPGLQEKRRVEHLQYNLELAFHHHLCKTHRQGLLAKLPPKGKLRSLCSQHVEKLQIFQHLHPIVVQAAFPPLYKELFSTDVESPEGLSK
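Compounds are pin-transferred onto Drosophila Schneider cells expressing a copper-inducible Gal4–ROR gamma transactivation domain fusion. After 1 hr, copper sulfate is added to 700 uM final; luciferase is read 20 hr later.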
VP16 counter – counter-screen for ROR gamma inhibitors: Gal4-VP16 reporter | Drosophila S2 Gal4-VP16 UAS-luciferase, luminescence, 20 h | Potency, µM (series often up to 53.6 µM), inactives show at the highest dose activity, negative = inhibition, usual class: inhibitors | hit rate 3.5% among 310,000;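 further: Gal4-VP16 expression switched on by copper sulfate through the metallothionein promoter; potency means the concentration at half of the fitted maximal effect; nearly all actives have a fitted effect of over 50% in size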
TDP1 cell CPT – DT40-hTDP1 cell growth loss with CPT; chicken DT40 Tdp1-/-;hTDP1 cells + 20 nM CPT, ATP luminescence, 48 h; Potency, µM (doses to about 46.2 µM), inactives show at the top dose activity change, negative = growth inhibition, actives largely listed as inhibitors; hit rate 12% among 420,000; AID 686979; further: potency means the concentration at half of the fitted maximal effect; nearly all actives have a fitted effect of over 55% in size
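Chicken DT40 Tdp1-/- cells stably complemented with human TDP1 were seeded at 400 cells/well in medium containing 20 nM camptothecin, exposed to pin-transferred compounds, and grown at 37 °C for at least 48 hr. Viability was read as ATP luminescence.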
IL1B secr inh – inhibitors of inflammasome signaling (IL-1 beta secretion) | THP-1 LPS/ATP IL-1B secretion, AlphaLISA, 16 h; stronger effect = lower value | activity change, % at 57.5 µM | hit rate 4.7% among 360,000 | AID 743279; in the data active means activity change below about -50%; inconclusive means mostly about -30% to -49%
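THP-1 cells pretreated 1 hr with compounds (up to 57.5 uM final), then stimulated with LPS (250 ng/mL final) plus ATP (1.25 mM final); secreted IL-1B measured by AlphaLISA after 16 hr, decreased signal indicating inhibition.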
Numbers without * were called inactive; i = inactive; ? = inconclusive; nt = no result shown; [ ] = another dose, or the depositor's remark. The list is not random: actives were taken first. Their share in the collection is about 18%. Unless noted, the call rests on the fitted dose curve; in most records, active means well fitted curve in the direction sought with a large enough effect; inconclusive means small, poorly fitted or top-dose-only effect, or another doubt; inactive means no such curve, though single readings can be large; an effect the other way counts as inactive or inconclusive. Unless noted, on the % scale 0 is the no-effect control and ±100 the full control effect.

SMILES | LDHA block | DT40 TDP1 no CPT | RORgamma inh | VP16 counter | TDP1 cell CPT | IL1B secr inh
Cc1cccc(C(=O)N[C@H](C(=O)Nc2nc(C)cs2)C(C)C)c1 | -5 | 7.3µM* | 25% | -11% | 8.2µM* | 10
COc1ccc(C2(C)C(C#N)C(=O)NC(=O)C2C#N)cc1 (stereo not given) | -5 | 2.3µM* | nt | nt | -58% | 24
CC(C)(C)c1ccc(OCC(=O)Nc2ccc(-c3nc4cccnc4o3)cc2)cc1 | -5 | 9.2µM* | -21% | 10% | ? | -16
Cc1ccc(C(CNC(=O)c2cc3ccccc3oc2=O)N2CCCC2)o1 (stereo not given) | 3 | nt | nt | nt | nt | nt
CCOc1ccccc1C(=O)NC1CC2CCCC(C1)N2Cc1nnnn1Cc1ccco1 (stereo not given) | -6 | 16µM* | 0%[10 µM] | 5% | ? | ?
O=C(c1ccc2c(c1)OCO2)N1CCC(c2nc3c(nnn3Cc3cccc(Cl)c3)c(=O)[nH]2)CC1 | 0 | nt | nt | nt | nt | nt
CCc1ccc(C(=O)C2CCCCC2)cc1 | 9 | nt | nt | nt | nt | nt
O=C(C1CCCCC1)N1C[C@@H](n2cc(C3CC3)nn2)[C@H](O)C[C@@H]1c1ccc(Cl)cc1 | -4 | ? | nt | nt | -24% | 11
O=C(NNc1cccc(Cl)n1)c1ccccc1CC[N+](=O)[O-] | -3 | ? | -9% | -3% | 10µM* | -9
CC(C)=CCC/C(C)=C/CNC(=O)C[C@H]1C[C@H](C(=O)N2CCOCC2)[C@@]2(CCC3CCCC3)c3[nH]c4cc(-c5ccco5)ccc4c3CCN2C1=O | -1 | ? | nt | nt | 18µM* | -22
CCc1ccc(CNC(=O)c2ccc(NC(=O)N3CCCCc4ccccc43)cc2)cc1 | -2 | ? | nt | nt | 21µM* | nt
O=C(CCc1ccccc1)NCCSCc1c(F)cccc1Cl | -3 | -18% | ? | 7.9µM* | -9% | 3
Cc1nc(N2CCN(S(=O)(=O)c3ccccc3)CC2)c2c3c(sc2n1)CC(C)CC3 (stereo not given) | 2 | ? | 5% | -9% | -23% | 9
Clc1cccc(CN2C3=NCCCN3c3ccccc32)c1 | -3 | ? | -11% | -6% | ? | -17
Cc1ccccc1/C=C\c1nc2ccccc2c(=O)[nH]1 | -8 | 16µM* | -5% | 3% | 26µM* | 0
Cc1nn(-c2ccccc2)c(C)c1/C=N/NC(=O)CSc1nnc(SCc2ccc(Cl)cc2)s1 | -1 | 15µM* | ? | 28% | ? | -5
Cc1noc(C(C)C)c1C(=O)NCc1ccnc(OC2CCCC2)c1 | -6 | nt | nt | nt | nt | nt
O=C(CN1C(=O)c2ccccc2Sc2ncccc21)Nc1cccc(C(F)(F)F)c1 | -3 | ? | nt | nt | 18µM* | nt
O=C(CCC(=O)c1cccs1)OC1CCOC1=O (stereo not given) | 11 | nt | nt | nt | nt | nt
O=C(Nc1ccc(Cl)cc1)N(Cc1nc2ccccc2c(=O)[nH]1)Cc1cccs1 | -7 | 21µM* | ? | ? | ? | ?
O=C(CCC1CCCC1)NC1CCCc2ccccc21 (stereo not given) | -6 | nt | nt | nt | nt | nt
O=C(Nc1ccccc1)c1cccc(C(=O)Nc2ccccc2)n1 | -5 | 4% | -6% | -2% | -19% | 4
NC(=O)c1c(-c2ccc(Cl)cc2Cl)csc1NC(=O)Cc1ccccc1 | -4 | 9.2µM* | ? | 7.1µM* | 8.2µM* | -3
Cc1ccn2cc(-c3c(-c4ccccc4Cl)n(C)c(=O)n(C)c3=O)nc2c1 | 8 | nt | nt | nt | nt | nt
COc1ccc(-c2ccc3[nH]c4c(c3c2)CCN2C[C@@H]([C@H](C)O)[C@@H](N(C)C(=O)Nc3cc(Cl)cc(Cl)c3)C[C@@H]42)cc1 | -22 | 4.6µM* | nt | nt | 9.2µM* | 0
SMILES | LDHA block | DT40 TDP1 no CPT | RORgamma inh | VP16 counter | TDP1 cell CPT | IL1B secr inh
COc1ccc(C(C[N+](=O)[O-])C2(c3ccc(OC)c(OC)c3)C(=O)c3ccccc3C2=O)cc1 (stereo not given) | 2 | 4.1µM* | ? | 18µM* | ? | -102*
COc1ccc(C2c3cc(OC)c(OC)cc3CC(=O)N2c2ccc(OC)cc2)cc1 (stereo not given) | 8 | nt | nt | nt | nt | nt
COC(=O)c1sc(NC(=O)c2cc3c(s2)CCCC3)nc1C | -3 | 21µM* | 1.8µM* | ? | -16% | -52*
C=CCOC(=O)C(C#N)c1nc2ccccc2nc1N1CCC(C)CC1 (stereo not given) | 28 | nt | nt | nt | nt | nt
CN(c1ccccc1)S(=O)(=O)c1ccc(C(=O)NCc2ccco2)cc1 | 0 | 16µM* | nt | nt | ? | 9
Cc1ccc(C(=O)Cn2cnc3ccccc3c2=O)cc1C | -3 | ? | -40% | -2% | -24% | -3
CCN(CC)CCOC(=O)c1ccc(N/C=C(/C#N)c2nc(-c3ccc(OC)c(OC)c3)cs2)cc1 | -6 | 4.6µM* | ? | ? | -106% | -25
COc1cc(NC(=O)c2cc(Cl)ccc2Cl)ccc1NC(=O)c1cc2ccccc2o1 | 1 | 4.6µM* | nt | nt | 5.8µM* | nt
CN(c1ccc(OCC(=O)NC2CCC(O)CC2)cc1)S(=O)(=O)c1ccc(Cl)cc1 (stereo not given) | 6 | 13µM* | nt | nt | ? | 11
CC(C)c1ccc(S(=O)(=O)N2CCN(C(=O)C3CC(=O)Nc4cc(F)ccc43)CC2)cc1 (stereo not given) | -2 | nt | nt | nt | nt | nt
Fc1ccc(NC(=S)NCCc2ccccc2F)cc1 | 5 | nt | nt | nt | nt | nt
Cc1sc(-c2nc(-c3cccc(Cl)c3)no2)cc1S(=O)(=O)N1CCC2(CC1)OCCO2 | 5 | nt | nt | nt | nt | nt
C[C@H](CO)N1C[C@H](C)[C@@H](CN(C)C(=O)Nc2ccccc2)Oc2ccc(NC(=O)Nc3ccc4c(c3)OCO4)cc2C1=O | 7 | -12% | nt | nt | 0% | -2
Cc1ncc(-c2ccc(S(=O)(=O)Nc3ccc(C)c(Cl)c3)cc2)o1 | 6 | nt | nt | nt | nt | nt
COc1ccc(CCNC(=O)c2cc(-c3ccco3)on2)cc1OC | -5 | 16µM* | 8% | -3%[10 µM] | 10µM* | ?
Cc1nn(-c2ccccc2)c(C)c1/C=N/NC(=O)c1cccs1 | -15 | 15µM* | ? | ? | 9.2µM* | 13
O=C(O)c1ccc(CNC2C3CC4CC(C3)CC2C4)cc1 (stereo not given) | -8 | nt | nt | nt | nt | nt
COc1cccc(CNC(=O)Cn2c(=O)c3c(ncn3C)n(C)c2=O)c1 | 0 | nt | nt | nt | nt | nt
Cc1ccc(-c2c(C(=O)N/N=C/c3ccc(OC(C)C)cc3)nnn2-c2nonc2N)cc1 | -6 | ? | -98% | ? | -21% | 41
Cn1c(Cl)nc2c1c(=O)n(Cc1cccc(Cl)c1)c(=O)n2C | 6 | nt | nt | nt | nt | nt
COc1cc(C(=O)N/N=C/c2cn(Cc3ccccc3)c3ccccc23)ccc1O | -4 | -21% | 13µM* | ? | ? | i
COc1cc(OC)c(OC)cc1/C=C/c1cc[n+](C)c2ccccc12 | 12 | 2µM* | nt | nt | 4µM* | nt
COc1ccc(-c2c(C(=O)O)sc3c2NC(=O)CC32C(=O)N(C)c3c(C)cccc32)cc1 (stereo not given) | -7 | nt | nt | nt | nt | nt
Cn1c(/C(C#N)=C/C2CC=CCC2)nc2ccccc21 (stereo not given) | 4 | ? | ? | ? | ? | -96*

Screening results (PubChem)
